# Reference: PubChem BioAssay AID504333 (National Center for Advancing Translational Sciences (NCATS), 2011)
# Hit rate of the full screen: of about 360,000 compounds, about 16,000 (4.4%) were called active. Another 9% or so got no clear call; they are omitted. Calls come from the whole dose curve; as a rule, active = well fitted inhibition curve with a large enough effect; inconclusive = small, poorly fitted or top-dose-only effect; inactive = no such curve, though single readings can be large or run the other way. The list comes from a sample in which actives are over-represented; it also holds similar structures and randomly drawn compounds.
# Molecular target: Bromodomain adjacent to zinc finger domain protein 2B (Homo sapiens) (UniProt Q9UIF8)
# Assay: qHTS Assay for Inhibitors of BAZ2B; note: nearly all actives have a fitted effect of over 60% in size
# Settings: AlphaScreen BAZ2B-H3K14Ac peptide displacement; series mostly up to 114 µM; activity change, negative = inhibition: at the top concentration
# Source text: BAZ2B (bromodomain adjacent to zinc finger domain, 2B) belongs to a family of ubiquitously expressed bromodomain containing proteins, which biological function has not yet been elucidated. […] The interaction of BAZ2B with ISWI mediated by the BAZ1 motif has recently been described. […] The protocol is based on the AlphaScreen (PerkinElmer) displacement assay developed by NCGC [5], but uses the peptide ligand Biot-H3K14Ac, a high affinity binding partner for BAZ2B, in an AlphaScreen format. Although AlphaScreen has significant advantages with its utility in a variety of epigenetic target assays, the primary screening data provided in this deposition should be used with caution due to the prevalence of screening artifacts. The top compound concentration tested was 110uM in this assay, which increases number of actives and potential artifacts. An AlphaScreen counterscreen is highly recommended to be run against any putative actives to eliminate non-specific artifacts. Alternatively, one can use other AlphaScreen assays in PubChem to filter out promiscuous hits. Eberharter, A. et al. ACF1 improves the effectiveness of nucleosome mobilization by ISWI through PHD-histone contacts. The EMBO journal 23, 4029-4039. 2004. PMID: 15457208 [2] Jones, M.H. et al. A novel family of bromodomain genes. Genomics 63, 40-45. 2000. PMID: 10662543 [3] Yasgar, et al. Compound Management for Quantitative High-Throughput Screening. JALA. 2008 Apr;13(2):79-89. PMID: 18496600 [4] Inglese, et al. Quantitative high-throughput screening: a titration-based approach that efficiently identifies biological activities in large chemical libraries. Proc Natl Acad Sci. 1;103(31):11473-8. 2006. PMID: 16864780 [5] Quinn et al. A chemiluminescence-based method for identification of histone lysine methyltransferase inhibitors. Mol Biosyst 6(5): 782-8. 2010. PMID: 20567762 [6] Baell,Holloway. New substructure filters for removal of pan assay interference compounds (PAINS) from screening libraries and for their exclusion in bioassays. J Med Chem. 53(7):2719-40. 2010. PMID: 20131845 NIH Molecular Libraries Probe Production Network [MLPCN] NIH Chemical Genomics Center [NCGC] Structural Genomics Consortium (SGC) NIH Grant: 5U54 MH084681-02
# To each well of a 1,536w plate, 2ul of BAZ2B protein (final 50nM) and 1ul biotinylated histone peptide acetylated at Lys14 [b-H3(5-23)K14Ac] (final 50nM) were added in 1x PBS buffer, pH 7.4, containing 0.01% Tween-20, using a nanoliter dispenser. Formation of a protein-peptide complex proceeded at room temperature for 30 min. A Kalypsys pin-tool was employed to transfer 23 nL of library compound solution in DMSO to each well. Following a 30 min incubation of the protein-peptide complex with compounds at room temperature, a mixture of 40 ug/mL each streptavidin-coated donor and nickel chelate acceptor AlphaScreen beads (final 10 ug/mL) were added in a 1ul dispense for a final volume of 4ul. A brief centrifugation followed (1000rpm, 1 min) and were then incubated protected from the light for 20 min at room temperature. Plates were read on an EnVision multilabel plate reader using the 1,536 plate HTS AlphaScreen aperture (excitation time 80 ms, measurement time 240 ms).
# % is set by controls: 0 for no effect and ±100 for the full control effect; potency is the fitted concentration of half-maximal effect.
# Sequence of Bromodomain adjacent to zinc finger domain protein 2B (Homo sapiens) (Q9UIF8 whole entry, looked up, the tested form may be a part): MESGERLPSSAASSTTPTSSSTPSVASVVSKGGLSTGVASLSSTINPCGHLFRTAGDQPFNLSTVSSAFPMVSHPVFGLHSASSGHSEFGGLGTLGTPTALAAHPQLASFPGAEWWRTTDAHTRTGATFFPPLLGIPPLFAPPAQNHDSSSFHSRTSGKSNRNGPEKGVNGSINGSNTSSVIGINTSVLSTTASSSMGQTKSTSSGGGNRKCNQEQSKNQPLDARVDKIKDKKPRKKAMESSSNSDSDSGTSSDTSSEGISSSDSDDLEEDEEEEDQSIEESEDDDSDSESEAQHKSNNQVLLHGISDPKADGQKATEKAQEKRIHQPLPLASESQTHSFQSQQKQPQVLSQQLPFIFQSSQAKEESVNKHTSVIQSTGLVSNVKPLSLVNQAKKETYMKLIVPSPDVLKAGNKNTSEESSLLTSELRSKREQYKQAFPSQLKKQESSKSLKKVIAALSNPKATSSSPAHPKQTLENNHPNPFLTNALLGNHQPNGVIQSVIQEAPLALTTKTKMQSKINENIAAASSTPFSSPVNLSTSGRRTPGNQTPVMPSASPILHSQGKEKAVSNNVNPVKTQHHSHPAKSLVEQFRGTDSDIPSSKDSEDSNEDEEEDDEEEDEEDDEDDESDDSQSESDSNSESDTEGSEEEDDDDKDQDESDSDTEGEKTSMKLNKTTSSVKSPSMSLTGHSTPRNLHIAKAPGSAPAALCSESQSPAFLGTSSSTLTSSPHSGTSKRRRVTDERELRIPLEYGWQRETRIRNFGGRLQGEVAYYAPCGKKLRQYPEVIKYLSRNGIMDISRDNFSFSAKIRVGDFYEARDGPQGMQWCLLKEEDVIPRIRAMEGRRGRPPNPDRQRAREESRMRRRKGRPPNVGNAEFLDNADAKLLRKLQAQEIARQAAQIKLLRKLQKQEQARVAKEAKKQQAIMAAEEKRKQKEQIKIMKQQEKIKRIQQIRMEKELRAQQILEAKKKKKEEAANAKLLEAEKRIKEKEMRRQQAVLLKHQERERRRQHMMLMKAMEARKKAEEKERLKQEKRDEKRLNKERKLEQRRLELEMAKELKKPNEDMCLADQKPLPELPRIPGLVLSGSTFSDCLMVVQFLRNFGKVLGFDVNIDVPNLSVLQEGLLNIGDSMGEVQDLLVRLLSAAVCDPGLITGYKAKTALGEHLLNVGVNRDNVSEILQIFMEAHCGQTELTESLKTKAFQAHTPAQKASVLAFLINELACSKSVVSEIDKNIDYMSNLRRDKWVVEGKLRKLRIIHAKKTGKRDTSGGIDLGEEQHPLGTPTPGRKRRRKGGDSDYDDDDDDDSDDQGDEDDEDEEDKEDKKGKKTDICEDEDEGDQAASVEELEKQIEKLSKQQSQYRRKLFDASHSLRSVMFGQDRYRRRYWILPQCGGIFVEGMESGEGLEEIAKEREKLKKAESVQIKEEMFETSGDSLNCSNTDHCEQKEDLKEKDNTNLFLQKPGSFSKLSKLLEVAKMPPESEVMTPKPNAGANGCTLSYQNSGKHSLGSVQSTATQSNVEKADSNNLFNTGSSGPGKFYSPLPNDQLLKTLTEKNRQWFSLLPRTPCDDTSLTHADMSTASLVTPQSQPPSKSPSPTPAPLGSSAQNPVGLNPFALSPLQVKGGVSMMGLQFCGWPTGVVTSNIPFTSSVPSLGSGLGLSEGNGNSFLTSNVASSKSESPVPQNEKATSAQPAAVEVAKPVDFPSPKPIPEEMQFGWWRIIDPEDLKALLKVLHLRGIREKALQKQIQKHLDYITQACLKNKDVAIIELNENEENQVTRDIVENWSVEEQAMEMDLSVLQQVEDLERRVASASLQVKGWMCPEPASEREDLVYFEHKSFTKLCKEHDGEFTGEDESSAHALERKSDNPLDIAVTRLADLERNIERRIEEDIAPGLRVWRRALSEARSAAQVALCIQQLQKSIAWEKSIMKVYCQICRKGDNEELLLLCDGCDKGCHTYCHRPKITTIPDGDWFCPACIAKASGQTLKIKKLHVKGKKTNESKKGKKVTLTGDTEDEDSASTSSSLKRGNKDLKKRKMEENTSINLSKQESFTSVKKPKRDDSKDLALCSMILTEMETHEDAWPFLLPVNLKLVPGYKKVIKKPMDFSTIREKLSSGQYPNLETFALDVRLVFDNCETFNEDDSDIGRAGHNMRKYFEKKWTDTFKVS
SMILES,"activity change, negative = inhibition",Potency
CC(=O)Nc1ccc(C(=O)C(Cc2ccccc2)N(C)C)cc1 (stereo unspecified),-24% (inactive),
O=C1NC(=O)N(Cc2ccco2)C(=O)/C1=C\c1cccn1CCOc1ccccc1,,28.2 µM (active)
COC(=O)C1=C(c2ccc(F)cc2OCc2ccccc2)C[C@@H]2CC[C@H]1N2C(=O)NCc1ccc(C(C)(C)C)cc1,-29.9% (inactive),
COC(=O)C1=C(c2ccc(F)cc2OCc2ccccc2)C[C@@H]2CC[C@H]1N2C(=O)NCc1ccc(Cl)cc1,3.65% (inactive),
CCCCC(=O)N/N=C/c1c(O)n(-c2ccccc2)c(=O)[nH]c1=O,,50.1 µM (active)
CC1CCC(N(C)C2CCN(C)CC2)CC1 (stereo unspecified),-19.6% (inactive),
CN(C)S(=O)(=O)c1cc(C(=O)N2CCC(C(=O)O)(c3ccccc3)CC2)ccc1Cl,3.5% (inactive),
CCCCn1c(O)c(C(CC)=NCc2ccco2)c(=O)[nH]c1=O,-3.38% (inactive),
CN(C)c1ccc(NC(=O)CN2C3CCCC2CC(NC(=O)c2ccccc2)C3)cc1 (stereo unspecified),,70.8 µM (active)
c1cc2c(cc1CCNC1CCCCCC1)OCO2,,17.8 µM (active)
Cc1cccc(N2C(=O)NC(=O)/C(=C\c3cnn(-c4ccccc4)c3)C2=O)c1,-4.33% [at 57.1 µM] (inactive),
CC(C)c1ccc(O)c(CN2CCN(c3ccccc3)CC2)c1,-3.99% (inactive),
CN1CCc2cc3c(cc2[C@H]1[C@@H]1OC(=O)c2c1ccc1c2OCO1)OCO3,6.42% (inactive),
c1ccc(CCNC2CCCCCC2)cc1,,70.8 µM (active)
CCc1ccc(OCC(=O)N2CCN(CC(=O)Nc3ccccc3Cl)CC2)cc1,10.2% (inactive),
O=C(Nc1ccc(Cl)cc1C(=O)c1ccccc1)c1cc(Cl)cc(Cl)c1,-6.39% (inactive),
CN1CCN(Cc2ccc(OC(F)(F)F)cc2)CC1,,56.2 µM (active)
CCN(CC)c1ccc([N+](=O)[O-])c2cccnc12,,28.2 µM (active)
Cc1cc(C=C2C(=O)NC(=O)NC2=O)c(C)n1-c1ccncc1,-23.5% (inactive),
COc1cc(Cn2c(N)c(C(=O)NCc3ccco3)c3nc4ccccc4nc32)cc(OC)c1OC,-13.2% (inactive),
Cc1cc(/C=C2/C(=O)NC(=O)N(Cc3ccco3)C2=O)c(C)n1-c1ccc(C(=O)O)cc1,,56.2 µM (active)

SMILES,"activity change, negative = inhibition",Potency
c1ccc(CC2CCCCN2)cc1 (stereo unspecified),3.56% (inactive),
CN(C)CC1CCCCC1=O (stereo unspecified),-2.32% (inactive),
Cc1c(C(=O)O)cccc1-n1c(C)cc(/C=C2\C(=O)NC(=O)N(c3ccc4c(c3)OCO4)C2=O)c1C,,56.2 µM (active)
O=C1N=c2ccccc2=C/C1=C\c1c(O)[nH]c(=S)[nH]c1=O,5.91% (inactive),
CCc1nc2ccccc2c(=O)n1-c1cccc(OC)c1,24.6% (inactive),
Cc1nn(-c2ccccc2)c(C)c1NC(=O)COC(=O)Cc1ccccc1,-2.34% (inactive),
CC(C)n1c(=O)c(C=Nc2ccc(Br)cc2)c(O)n(Cc2ccco2)c1=O,3.28% (inactive),
CNC(=O)O/N=C(\N)Cc1csc2ccc(Cl)cc12,-13.2% (inactive),
Cc1cccc(Cn2cccc(C(=O)Nc3ccc4c(c3)OCCO4)c2=O)c1,-2.38% (inactive),
Cc1ccccc1N1C(=O)NC(=O)/C(=C\c2cc(C)n(C)c2C)C1=O,-31% (inactive),
CCOc1cccc(=NC2CCCCC2)c2c(C)[nH]c(C)c12,19.2% (inactive),
Cc1ccc(-n2c(C)cc(/C=C3\C(=O)NC(=O)N(C)C3=O)c2C)cc1C,-28.5% (inactive),
COC(=O)C1=C(c2ccc(F)cc2F)C[C@@H]2CC[C@H]1N2C(=O)NC1CC1,11.4% (inactive),
CN(C)C(=O)Oc1ccc(OCc2cccc[n+]2C)cc1,-2.06% (inactive),
CN(C)C(=O)Oc1ccc2c(c1)O/C(=C\c1ccccc1)C2=O,-32.8% (inactive),
O=c1c2ccccc2nc(/C=C/c2ccc(F)cc2)n1-c1ccccc1O,-12.3% (inactive),
Cc1ccc(S(=O)(=O)N(C)c2ccc(C(=O)NCC3(N(C)C)CCCCC3)cc2)cc1,-7.55% (inactive),
CN(C)CC1Oc2ccccc2OC1(O)c1ccccc1 (stereo unspecified),1.99% (inactive),
CC(C)c1c(CN(C)C(C)Cc2ccccc2)n(C)n(-c2ccccc2)c1=O (stereo unspecified),8.31% (inactive),
Cc1ccc(CN2CCCC(C(=O)c3ccc4c(c3)OCO4)C2)cc1C (stereo unspecified),-14.9% (inactive),
Cc1c(Oc2cc(NN3CCCCC3)c([N+](=O)[O-])cc2[N+](=O)[O-])cccc1[N+](=O)[O-],0.574% (inactive),

SMILES,"activity change, negative = inhibition",Potency
COc1ccccc1OC(=O)c1ccc(C)c(S(=O)(=O)N2CCOCC2)c1,-19.5% (inactive),
COC(=O)C1=C(c2ccc(C(C)=O)cc2)C[C@@H]2CC[C@H]1N2C(=O)NCCNC(C)=O,3.05% (inactive),
CCCCn1c(=O)c(C(=O)Nc2ccccc2Cl)c(O)c2ccccc21,9.08% (inactive),
Cn1c(O)c(C(=Nc2ccc(F)cc2)c2ccccc2)c(=O)n(C)c1=O,-8.76% (inactive),
CN(C)C(=O)Oc1ccc(NC(=O)N2CCOCC2)cc1,-4.05% (inactive),
COc1ccc(CN2C(=O)NC(=O)/C(=C\c3ccc(OC)c(OC)c3OC)C2=O)cc1,-35.5% (inactive),
CCOC(=O)C1(Cc2ccc(Cl)cc2)CCN(C(C)CCn2cccn2)CC1 (stereo unspecified),-9.31% (inactive),
C[C@]12CC[C@H](O)C[C@H]1CC[C@@H]1C2CC[C@]2(C)[C@@H](C3=CC(=O)OC3)[C@@H](O)C[C@]12O (stereo partly specified),4.14% (inactive),
COc1ccc2[nH]c3c(c2c1)CCN[C@H]3C,,44.7 µM (active)
O=C(OCC1O[C@@H](OC(=O)c2cc(O)c(O)c(O)c2)[C@@H](OC(=O)c2cc(O)c(O)c(O)c2)[C@@H](OC(=O)c2cc(O)c(O)c(O)c2)[C@@H]1OC(=O)c1cc(O)c(O)c(O)c1)c1cc(O)c(O)c(O)c1 (stereo partly specified),,0.708 µM (active)
CN(C)c1ccc(/C=C2\CC3C4CC=C5CC(O)CCC5(C)C4CCC3(C)C2=O)cc1 (stereo unspecified),-29.5% (inactive),
O=C1NC(=O)C(C/C=C/c2ccccc2)C(=O)N1,-5.78% (inactive),
O=C(C1CCN(CC2CCCCC2)CC1)N1CCCC1,,70.8 µM (active)
c1cc2c(cc1[C@H]1OC[C@H]3[C@@H]1CO[C@@H]3c1ccc3c(c1)OCO3)OCO2,2.2% (inactive),
CCOc1ccc(-c2cc(C)[n+](CCN(CC)CC)c(-c3ccc(OCC)cc3)c2)cc1,-12.5% (inactive),
O=C1NC(=O)N(c2ccccc2)C(=O)/C1=C/c1ccc([N+](=O)[O-])s1,,35.5 µM (active)
C=CCN(CC=C)C(=O)Nc1ccc(OCC)cc1,-21.3% (inactive),
Cc1cc(C(=O)OCC(=O)Nc2c(F)cccc2F)c(C)n1C1CC1,10.6% (inactive),
CCOP(=S)(OCC)C(O)CCCCCn1c(=O)c(F)cn(C2CCCO2)c1=O (stereo unspecified),2.17% (inactive),
OC(CNC1CCCCC1)c1ccccc1 (stereo unspecified),4.38% (inactive),
Cc1cccc(NC(=O)N2CC3CC(C2)c2cccc(=O)n2C3)c1 (stereo unspecified),-1.2% (inactive),

SMILES,"activity change, negative = inhibition",Potency
Cc1ccc(C(C)C)c(OCC(=O)N2CCN(CC(=O)N3CCOCC3)CC2)c1,7.63% (inactive),
CCN(CC)C(=O)c1ccc(NC(=O)c2sccc2-c2ccccc2)cc1,-3.49% (inactive),
CCN(CC)C(=O)Oc1ccc(NC(=O)N2CCOCC2)cc1,14.1% (inactive),
CC/C(=N\NC(=O)c1ccccc1O)c1c(O)n(Cc2ccccc2)c(=O)[nH]c1=O,3.69% (inactive),
C=CCN1C(=O)NC(=O)/C(=C/c2ccc(OCC(=O)Nc3ccc(C)cc3)cc2)C1=O,,50.1 µM (active)
Cc1ccc2c(c1)=C/C(=C\c1c(O)[nH]c(=O)[nH]c1=O)C(=O)N=2,-11.9% (inactive),
CCN1CCN(c2nc3c(c(=O)[nH]2)CCC3)CC1,-11.1% (inactive),
O=C(c1ccccc1[N+](=O)[O-])N1CCC2(CC1)OCCO2,-1.71% (inactive),
O=C(O)c1ccccc1NC(=O)C1C2CCC(O2)C1C(=O)O (stereo unspecified),0.502% (inactive),
COc1ccc(CNCCc2c[nH]c3ccccc23)cc1OC,,50.1 µM (active)
O=C(CCC(=O)N1C[C@H]2C[C@@H](C1)c1cccc(=O)n1C2)NCc1ccccc1C(F)(F)F,9.68% (inactive),
CC(C)c1ccc(OCC(=O)N2CCCN(C)CC2)cc1,2.95% (inactive),
COC(=O)C1=C(c2ccc(F)cc2OCc2ccccc2)C[C@@H]2CC[C@H]1N2C(=O)NCc1ccc(OC)c(OC)c1,-9.47% (inactive),
O=C(O)CCn1cc(C=C2C(=O)NC(=S)NC2=O)c(-c2cccc(Br)c2)n1,,79.4 µM (active)
COC(=O)C1=C(c2ccccc2OCc2ccccc2)C[C@@H]2CC[C@H]1N2C(=O)NCc1ccc(OC)cc1,-6.25% (inactive),
CN1CCN(Cc2ccccc2C(F)(F)F)CC1,-2.16% (inactive),
Cc1ccc(C2CN(C)CC2C(=O)c2ccc(F)cc2)cc1 (stereo unspecified),-13% (inactive),
COc1cccc(N2C(=O)NC(=O)/C(=C\c3cn(C)c4ccccc34)C2=O)c1,-0.686% (inactive),
